BAZ2B block – BAZ2B (human) inhibition; AlphaScreen BAZ2B-H3K14Ac peptide displacement; Potency, µM (doses to about 114 µM), inactives show top-dose activity change, negative = inhibition, actives largely listed as inhibitors; Q9UIF8; 360,000 compounds, 4.4% hits; note: potency is the fitted concentration of half-maximal effect; % is set by controls: 0 for no effect and ±100 for the full control effect; nearly all actives have a fitted effect of over 60% in size
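AlphaScreen displacement: compounds (up to 110uM) incubated 30 min at room temperature with a preformed 50 nM BAZ2B/50 nM biotinylated H3K14Ac peptide complex in PBS pH 7.4 with Tween-20. Donor and acceptor beads at 10 ug/mL final added, 20 min light-protected before reading.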
JMJD2A Tudor – blocks the human JMJD2A Tudor domain. O75164. 390,000 compounds, 4.4% hits. Potency, µM (highest dose often 114 µM), without a hit: top-dose activity change, negative = inhibition, most hits filed as inhibitors. AlphaScreen JMJD2A-Tudor / H3K4me3 peptide binding; note: potency is the fitted concentration of half-maximal effect; % is set by controls: 0 for no effect and ±100 for the full control effect; nearly all actives have a fitted effect of over 50% in size
G9a block – G9a (human) methyltransferase inhibition; Q96KQ7; G9a H3K9 monomethylation, AlphaScreen, 2 h; Potency, µM (highest dose often 102 µM), for inactives: at the highest dose activity, negative = inhibition, usual class: inhibitors; 350,000 compounds, 8.8% hits; AID 504332; note: potency is the fitted concentration of half-maximal effect; % is set by controls: 0 for no effect and ±100 for the full control effect; nearly all actives have a fitted effect of over 75% in size
Target sequence (Q96KQ7 913-1193 limits assumed): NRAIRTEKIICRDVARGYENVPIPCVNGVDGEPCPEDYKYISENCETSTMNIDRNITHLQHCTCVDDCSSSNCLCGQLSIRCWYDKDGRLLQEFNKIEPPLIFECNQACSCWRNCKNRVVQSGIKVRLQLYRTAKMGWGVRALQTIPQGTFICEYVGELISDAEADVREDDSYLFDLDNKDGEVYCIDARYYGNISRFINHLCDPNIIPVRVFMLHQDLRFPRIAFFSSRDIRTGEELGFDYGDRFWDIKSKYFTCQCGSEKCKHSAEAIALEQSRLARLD
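G9a (20 nM) preincubated 15 min RT with compounds, then 500 nM biotinylated H3K9 peptide and 20 uM SAM added; 2 h RT reaction. Monomethyl-H3K9 product detected by AlphaScreen with anti-H3K9me1 antibody, streptavidin donor and anti-rabbit IgG acceptor beads.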
PI5P4Ka inh – inhibitors of human PI5P4K alpha. P48426. PI5P4Kalpha enzyme, ADP-Glo luminescence, 60 min; hits give low values. max response, %. 330,000 compounds, 1.2% hits. AID 652105; active = max response of -50% or lower; inconclusive = between -30% and -50%; inactive = -30% or higher; note: value at the top dose of about 77 µM; % is set by controls: 0 for no effect and ±100 for the full control effect
Target sequence (P48426 whole entry, looked up): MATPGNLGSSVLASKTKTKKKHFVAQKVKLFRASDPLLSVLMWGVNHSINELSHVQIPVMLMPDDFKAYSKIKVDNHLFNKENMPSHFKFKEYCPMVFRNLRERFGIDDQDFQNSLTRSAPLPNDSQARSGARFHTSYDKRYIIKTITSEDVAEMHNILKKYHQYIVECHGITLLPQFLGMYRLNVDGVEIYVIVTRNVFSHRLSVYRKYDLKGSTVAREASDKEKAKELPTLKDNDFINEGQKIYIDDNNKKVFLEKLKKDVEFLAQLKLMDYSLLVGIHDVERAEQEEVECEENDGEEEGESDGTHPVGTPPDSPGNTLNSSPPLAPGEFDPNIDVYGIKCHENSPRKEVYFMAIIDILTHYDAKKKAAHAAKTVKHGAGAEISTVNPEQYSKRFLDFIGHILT
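Single end-point luminescence (ADP-Glo) quantified ADP from PI5P4Kalpha turnover; ATP 5 microM final, 1 h at RT, 0.1% CHAPS and 0.28 mM EGTA in HEPES pH 7.4.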
PLK1 PBD block – PLK1 (human) polo-box domain binding inhibition. Plk1 PBD binding of FITC phosphopeptide, fluorescence polarization. 360,000 compounds, 2.8% hits. Potency, µM, for the others: max response, negative = inhibition, usual class: inhibitors. P53350; note: potency is the fitted concentration of half-maximal effect; series mostly up to about 57 µM; % is set by controls: 0 for no effect and ±100 for the full control effect; nearly all actives have a fitted effect of over 65% in size
HP1b binding inh – HP1-beta chromodomain-methylated histone interaction inhibition | 390,000 compounds, 0.56% hits | AlphaScreen HP1-beta / biotin-H3K9me3 peptide binding | P83916 | Potency, µM (doses to about 114 µM), inactives show at the highest dose activity change, negative = inhibition, actives largely listed as inhibitors; note: potency is the fitted concentration of half-maximal effect; nearly all actives have a fitted effect of over 70% in size
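AlphaScreen: HP1-beta (50 nM) preformed 30 min with biotin-H3(1-18)K9me3 peptide (50 nM) in PBS pH 7.4, 0.01% Tween-20. Compound added for 30 min at RT, then streptavidin donor/nickel chelate acceptor beads (10 ug/mL) for 30 min.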
An asterisk follows results filed as active; ? = inconclusive; . = no result shown; [ ] = remark or other dose. In the library only some 12% were active in any assay of this set; here they are far more common. Unless noted, calls come from the whole dose curve; as a rule, active = well fitted curve in the direction sought with a large enough effect; inconclusive = small, poorly fitted or top-dose-only effect, or another doubt; inactive = no such curve, though single readings can be large; an effect the other way counts as inactive or inconclusive.

SMILES | BAZ2B block | JMJD2A Tudor | G9a block | PI5P4Ka inh | PLK1 PBD block | HP1b binding inh
CCN(CC)C(=O)C(c1ccccc1)S(=O)(=O)N1CCOCC1 (centres undefined) | . | . | . | 4.7 | -13.0% | .
CCc1ccccc1Nc1ncnc2c1cnn2-c1ccc(Cl)cc1 | -2.0% | -15.3% | 5.2%[59 µM] | . | . | -7.3%
Cn1cccc1/C=N/n1c(-c2ccccc2)n[nH]c1=S | ? | 3.55µM* | 2.1%[0.501 µM] | 2.5 | ? | ?
CCC(CO)Oc1cc(NCc2ccccc2F)c2ncn(C(C)C)c2c1 (centres undefined) | ? | ? | 18.1%[2.33 µM] | -13.0 | -8.0% | -2.7%
COc1cccc(OC)c1-c1nn2c(-c3cc(-c4ccccc4)n[nH]3)nnc2s1 | 8.91µM* | 44.7µM* | 3.55µM* | -65.8* | 19.5% | -34.5%
CN(C)c1cccc(S(=O)(=O)N2CCN(S(=O)(=O)c3ccc4c(c3)OCCO4)CC2)c1 | . | -23.1% | . | . | . | .
Cn1c(-c2ccccc2Br)n[nH]c1=S | . | 4.47µM* | . | -8.8 | -18.8% | -16.2%
Clc1ccc(-c2nc(/C=N/N3CCOCC3)c3ccccn23)cc1 | . | ? | 28.2µM* | -1.3 | -8.4% | -12.2%
CC(C)c1cc2c(s1)c1cnn(Cc3ccccc3F)c(=O)c1n2C | . | -20.5% | . | . | . | .
CCc1ccc(NC(=O)c2ccc(CN3CC(=O)N4CCCCC4C3=O)cc2)cc1 (centres undefined) | -2.9% | -21.5% | 3.2%[59 µM] | . | . | -5.3%
CCOC(=O)c1c(C)[nH]c(C)c1C(=O)COC(=O)C1CCCN1S(=O)(=O)c1ccccc1F (centres undefined) | ? | -24.8% | 50.1µM* | 10.2 | -1.2% | -8.2%
O=C(Nc1sc2c(c1C(=O)O)CCCC2)c1ccc(Cl)cc1 | -30.0% | -23.3% | 14.8%[59 µM] | -13.6 | -21.6% | 24.7%
COc1cc(/C=C2\C(=N)N3N=C(N4CCOCC4)SC3=NC2=O)ccc1OC(=O)c1ccccc1 | 50.1µM* | ? | 20µM* | -25.9 | 26.7µM* | -15.1%
C=CCn1c(SCC(=O)NC2CCS(=O)(=O)C2)nc2sc(CC)cc2c1=O (centres undefined) | -4.7% | -13.9% | -2.2%[59 µM] | -4.8 | -3.1% | 26.1%
CCCc1nn2c(=O)cc(COC(=O)c3cccc(NC(=O)COc4ccccc4C)c3)nc2s1 | -21.6% | -5.6% | -1.3%[12.7 µM] | . | . | 17.6%
COc1cc([N+](=O)[O-])ccc1NC(=O)CC1SC(=Nc2ccc(F)cc2)N(CCC2=CCCCC2)C1=O (centres undefined) | ? | -34.8%[57.1 µM] | 50.1µM* | 5.2 | -19.5% | ?
CCOC(=O)c1ccc(NC(=O)CC2C(=O)OCCN2CC)cc1 (centres undefined) | -48.7% | -10.8% | 6.31µM* | -16.7 | -5.1% | 19.4%
Cc1cc2c(s1)c1cnn(Cc3ccc(-n4cncn4)cc3)c(=O)c1n2C | . | -23.3% | . | . | . | .
CN1CCN(c2ccccc2NC(=O)c2ccc([N+](=O)[O-])o2)CC1 | ? | -17.2% | . | -0.5 | -26.9% | 18.5%
CN(C)S(=O)(=O)c1cccc(C(=O)Nc2cc(S(=O)(=O)N3CCOCC3)ccc2O)c1 | -11.3% | -7.5% | -8.2% | 5.2 | -15.7% | 19.2%
COc1ccc(NC(=S)N(Cc2ccc(Cl)cc2)Cc2ccc(C(=O)O)cc2)cc1Cl | ? | -24.8% | ? | 8.7 | ? | 12.1%
O=C(O)CSc1c2c(nc3cc(C(=O)Nc4cccc(C(F)(F)F)c4)ccc13)CCC2 | 70.8µM* | 79.4µM* | 39.8µM* | ? | ? | 16.9%
CCCCN(C(=O)c1ccc(C)o1)c1c(N)n(CC(C)C)c(=O)[nH]c1=O | -0.2% | -14.3% | -46.8%[12.7 µM] | -6.0 | -5.4% | 18.6%
O=C(CCCN1C(=O)/C(=C\c2ccccc2)SC1=S)Nc1ccc(O)cc1C(=O)O | 35.5µM* | 5.1% | . | -15.4 | -16.2% | 35.8%
C/C=C\C=C/C(=O)Nc1cccc(C2=NOC3(C2)C[C@H](C(N)=O)N(C(=O)Cc2ccc([N+](=O)[O-])cc2)C3)c1 (some centres undefined) | -22.0% | 79.4µM* | ? | -57.2* | -25.1% | ?
SMILES | BAZ2B block | JMJD2A Tudor | G9a block | PI5P4Ka inh | PLK1 PBD block | HP1b binding inh
C[N+]12CCCC[C@@H]1CCC(=C(c1cccs1)c1cccs1)C2 (some centres undefined) | . | . | -29.3%[12.7 µM] | . | . | .
COc1ccc(NC(=O)c2cc3ccccc3o2)cc1 | -2.7% | -4.5% | 1.5% | 4.1 | -12.1% | 9.4%
CC(=O)c1ccc(OCC(=O)N2CCCC2c2ccc3c(c2)OCCCO3)cc1 (centres undefined) | . | -4.2% | . | 1.2 | -0.5% | 21.3%
Cc1ccc2c(CNCc3cccs3)c(C(=O)O)n(Cc3ccc(F)cc3)c2c1 | ? | -34.8% | -32.5%[59 µM] | . | . | 6.1%
COc1cc(C)c(Cl)cc1S(=O)(=O)NCCc1c(C)[nH]c2ccccc12 | 31.6µM* | ? | -29.7%[59 µM] | . | . | -10.5%
CCOC(=O)C1=C(COC(=O)c2ccccc2OC)NC(=O)NC1C (centres undefined) | -4.9% | -4.8% | 3.16µM* | -10.0 | -9.5% | 19.3%
Cc1ccc(-n2c(=O)c3c4c(sc3n3c(=S)[nH]nc23)CCC4)cc1 | -17.8% | 25.1µM* | 2.82µM* | -11.0 | -9.2% | 36.3%
COc1ccc(Nc2ncc3c(n2)CCN(Cc2ccccc2C)C3)c(OC)c1 | ? | -32.1% | ? | . | . | 7.2%
CC1CCCC/C1=N\NC(=S)NCCc1ccccc1 (centres undefined) | ? | ? | ? | 2.8 | -9.8% | -3.0%
COc1ccc(OCCCC(=O)Nc2cc(S(=O)(=O)N3CCCCC3)ccc2C)cc1 | -19.0% | -16.4% | 7.0%[2.33 µM] | 0.9 | -10.9% | 1.0%
CCOC(=O)C1(CCCc2ccccc2)CCN(Cc2ccn[nH]2)CC1 | -18.1% | -20.3% | 50.1µM* | -0.1 | -8.8% | 5.3%
O=C(Nc1nnc([C@@H]2C[C@H](O)[C@@H](CO)O2)s1)c1cccc(Cl)c1 | . | . | . | 11.0 | -9.1% | .
C/C(=N\Nc1nc2ccccc2[nH]1)c1ccc(C)o1 | 44.7µM* | ? | 3.5%[59 µM] | -8.5 | -11.7% | -24.8%
S=c1[nH]nc(-c2cc(-c3ccccc3)n[nH]2)n1/N=C/C=C/c1ccco1 | ? | ? | 1.78µM* | -96.0* | ? | ?
O=C(CC1C(=O)N(c2ccccc2)C(=O)N1CCC1=CCCCC1)Nc1ccc(F)cc1 (centres undefined) | -16.4% | -18.2% | 13.7%[59 µM] | . | . | 21.5%
Cc1ccccc1NC(=S)NNC(=O)c1cccnc1 | -1.5% | 22.4µM* | 1.78µM* | -17.6 | -6.0% | -2.9%
NC(=S)N/N=C\c1c2ccccc2cc2ccccc12 | -37.5% | -34.9% | 7.08µM* | -5.7 | ? | -0.2%
COC(=O)c1c(C(=O)OC)c2ccccn2c1C(=O)c1ccccc1 | -0.2% | 7.5% | -10.3% | -0.4 | -5.9% | 58.5%
COc1ccc(S(=O)(=O)N(C)C(C)CCc2ccco2)cc1 (centres undefined) | -27.2% | -9.3% | 79.4µM* | -28.3 | -10.6% | 12.2%
CCOc1cc(/C=C2\C(=O)N(CCc3ccc(OC)c(OC)c3)C(C)=C2C(=O)OC)ccc1O | 50.1µM* | 39.8µM* | ? | 1.6 | -6.8% | ?

Source: PubChem
